A selection: hits, their analogues and other compounds. The true share with any hit is near 1.7%.
LDHA inh = blocks human lactate dehydrogenase A; P00338; purified LDHA, NADH/diaphorase-resazurin fluorescence; active compounds read low; activity change, % (values are at about 110 or 230 µM); 0.15% of 480,000 active; in the data active = activity change below about -30%; inconclusive = mostly about -25% to -30%;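 also: plate controls were DMSO wells for no effect and wells without enzyme for full effect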
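Remaining NADH was detected by diaphorase (0.133 mg/mL) converting 37 µM resazurin to fluorescent resorufin, read at 0 and 20 minutes. The preceding 5-minute room-temperature reaction used 2 nM LDHA, 0.2 mM sodium pyruvate and 0.06 mM NADH at pH 7.4.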
mIDH1 inhibitor = inhibitors of human mutant IDH1 R132H; IDH1-R132H enzyme, NADPH consumption, diaphorase/resazurin fluorescence; Potency, µM (series often up to 76.6 µM), inactives show at the top dose activity change, negative = inhibition, usual class: inhibitors; 0.093% of 390,000 active; also: potency is read from the fitted curve at half-maximal effect; % is scaled to controls: 0 for no effect and ±100 for the full control effect; nearly all actives have a fitted effect of over 65% in size
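IDH1-R132H (0.5 ug/mL dispensed) in pH 7.5 Tris buffer was preincubated 30 min with compound, then given a substrate mix of 0.016 mM NADPH and 2 mM alpha-KG for 80 min at room temperature; remaining NADPH was read by diaphorase/resazurin fluorescence.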
PTHR1 agonist = agonists of human PTHR1 parathyroid hormone receptor; Q03431; HEK293 GP2 PTHR1 cells, GloSensor cAMP luminescence, 1 h; Potency, µM (titrated, usually from 115 µM), without a hit: at the top dose activation, hits mostly activators; 0.075% of 410,000 active; also: potency is read from the fitted curve at half-maximal effect; nearly all actives have a fitted effect of over 55% in size
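HEK-293-derived GP2 cells expressing PTHR1 and a GloSensor cAMP reporter, 3,000/well, plated overnight, given luciferin plus IBMX (each 0.5 mM as added) for 1 h at 37 °C, then compound for 1 h at 37 °C. Luminescence was read after 15 min at room temperature.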
GLP1R inv ag = GLP-1 receptor (human) inverse agonism; HEK293 GLP-1R CRE-luciferase, luminescence, 24 h; GLP-1R form is constitutively active; Potency, µM (top dose mostly 38.3 µM), inactives show at the top dose activity change, negative = inhibition, most hits filed as inhibitors; 1.6% of 410,000 active; also: potency is read from the fitted curve at half-maximal effect; % is scaled to controls: 0 for no effect and ±100 for the full control effect; nearly all actives have a fitted effect of over 55% in size
Target sequence (P43220 whole entry, looked up): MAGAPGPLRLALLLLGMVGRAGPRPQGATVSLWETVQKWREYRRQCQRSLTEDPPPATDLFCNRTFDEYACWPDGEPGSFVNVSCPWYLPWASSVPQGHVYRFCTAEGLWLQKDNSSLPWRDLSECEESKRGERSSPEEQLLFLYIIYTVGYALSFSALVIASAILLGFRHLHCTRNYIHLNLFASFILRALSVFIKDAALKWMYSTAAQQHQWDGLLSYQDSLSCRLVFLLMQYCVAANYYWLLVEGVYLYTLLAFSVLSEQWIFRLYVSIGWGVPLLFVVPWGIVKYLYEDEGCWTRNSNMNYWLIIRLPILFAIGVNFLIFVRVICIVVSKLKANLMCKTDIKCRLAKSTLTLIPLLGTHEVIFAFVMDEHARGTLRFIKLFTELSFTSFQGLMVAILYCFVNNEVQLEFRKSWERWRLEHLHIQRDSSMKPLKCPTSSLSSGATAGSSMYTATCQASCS
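Seeding at 200 cells/uL, 12 h culture, 24 hr compound treatment, then luciferase reagent and a luminescence read; cells are HEK293 stably expressing a constitutively active GLP-1R plus cAMP-responsive luciferase.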
GLP1R ag = activates the human GLP-1 receptor. P43220. HEK293 GLP-1R CRE-luciferase, luminescence, 4-6 h; cells express a hypersensitive GLP-1R form. Potency, µM (titrated, usually from 45.6 µM), for the others: top-dose activation, actives largely listed as activators. 0.007% of 380,000 active. AID 624172; also: potency is read from the fitted curve at half-maximal effect; % of control where 0% means no effect
HEK293 tox = cytotoxic in the GLP-1 receptor inverse agonist counter-screen | AID 624418 | 0.13% of 410,000 active | Potency, µM (titrated, usually from 38.3 µM), for inactives: at the top dose activity change, negative = inhibition, usual class: inhibitors | HEK293 cAMP-luciferase reporter cells, luminescence, 24 h;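 also: loss of luciferase light is scored as toxicity; potency is read from the fitted curve at half-maximal effect; % is scaled to controls: 0 for no effect and ±100 for the full control effect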
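MLSMR compounds, 24 hr on cells at 37 deg C/5% CO2; luminescence after luciferase reagent (12 min RT). Inhibition counted as the undesired cytotoxic outcome.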
Active calls of the source: *; i = inactive; ? = inconclusive; . = not tested or not shown; [ ] = remark or other dose. Unless noted, calls follow the shape of the dose curve; as a rule, active = well fitted curve in the direction sought with a large enough effect; inconclusive = small, poorly fitted or top-dose-only effect, or another doubt; inactive = no such curve, though single readings can be large; an effect the other way counts as inactive or inconclusive.

SMILES | LDHA inh | mIDH1 inhibitor | PTHR1 agonist | GLP1R inv ag | GLP1R ag | HEK293 tox
Cn1c(-c2ccccc2O)cc2ccccc21 | -5 | 2% | -21% | 10µM* | 1% | -9%
C=CCOc1cccc(/C=C2\C(=O)N(Cc3ccc(C)cc3)C(C)=C2C(=O)OC)c1 | -3 | 9% | -17% | 4.5µM* | 9% | -26%
Nc1nc(NCCO)nc(NC2CCCCC2)c1[N+](=O)[O-] | -9 | 0% | i | 96% | ? | -10%
COc1ccc(CNC(=O)CN2CCN(C(c3ccccc3)c3ccccc3)CC2)cc1 | -6 | 0% | -2% | 13µM* | 17% | -14%
CC(C(=O)N(C)Cc1ccccc1)N1CCN(C/C=C/c2ccccc2)CC1 (stereo unspecified) | -31* | 2% | -8% | -27% | 6% | -10%
CC(C)(C)OC(=O)N1CCC(c2cc(-c3cccs3)n[nH]2)CC1 | -8 | -4% | -34% | 10µM* | 21% | -4%
CC1CCN(c2ccccc2NC(=S)NC(=O)c2cccs2)CC1 | 1 | 2% | i | ? | 16% | ?
COc1cc(NC(=O)Nc2ccccc2OC)c(OC)cc1NC(=O)CN1CCCCC1 | 7 | 6% | i | ? | -1% | -29%
COC(=O)[C@@]12C[C@@H](CC(=O)NCc3ccccc3)C(=O)N(Cc3ccccc3)C1=CCC(C)(C)C2 | 0 | . | -40% | 11µM* | . | -19%
CN1CCc2c(sc3ncn4nc(COc5ccc6ccccc6c5)nc4c23)C1 | -1 | . | . | . | . | .
Cc1ccc(S(=O)(=O)N2CCCCC2)cc1C(=O)OC(C)C(=O)NCC1CCCCC1 (stereo unspecified) | -2 | 3% | -43% | 7.1µM* | 6% | -4%
CCn1c(CSc2nc3ccccc3[nH]2)nc2cc(C(=O)O)ccc21 | -30* | 3% | -9% | 0% | 2% | 55%
COc1ccc(C(=O)C2CCCN(Cc3ccc4nonc4c3)C2)cc1OC (stereo unspecified) | -7 | -3% | -13% | 3% | 8% | 2%
CCCCNc1c(-c2cccc(SC(C)CC)c2)nc2ccc(Cl)cn12 (stereo unspecified) | 5 | 6% | -7% | 10µM* | 8% | 1%
CCc1ccccc1NC(=O)Nc1cccn(Cc2ccccc2F)c1=O | -20 | -7% | -24% | 10µM* | 9% | -6%
Cn1cc(CNCc2ccccc2OCC(O)CN2CCc3ccccc3C2)cn1 (stereo unspecified) | 3 | 10% | i | 8.9µM* | -2% | ?
CCN(C(=O)CSc1nnc(N2CCOCC2)n1-c1ccccc1)C1=CCCC1 | -11 | . | . | . | . | .
O=C(NCc1ccccn1)c1cc(Cl)ccc1OCc1ccccc1 | -2 | 6% | i | 3.5µM* | 4% | 1%
CCN1CCN(Cc2cc(=O)oc3cc(C)c(C)cc23)CC1 | -2 | . | . | . | . | .
COc1ccc(OCCCCn2c(C3CC(=O)N(c4cccc(Cl)c4)C3)nc3ccccc32)cc1 (stereo unspecified) | -2 | 14% | -19% | 10µM* | . | 1%
CN(CC(=O)Nc1c(Cl)cccc1Cl)C(=O)C1CSC2(C)CCC(=O)N12 (stereo unspecified) | -1 | 5% | i | 4% | -1% | -2%
COc1ccc(NC(=S)N2CCCN(Cc3cccc(Cl)c3)C2)cc1 | -4 | 0% | i | 8.9µM* | 13% | -6%
O=C(Cc1ccc(NC(=O)N2CCCCc3ccccc32)cc1)Nc1ccccc1Br | -2 | -6% | 5% | 3.2µM* | . | -16%
CCOC(=O)C(c1ccccc1)C(Nc1ccc(F)cc1)c1ccccn1 (stereo unspecified) | 2 | 13% | -94% | 10µM* | -7% | -7%
CC(C)C(=O)Nc1cccc(COc2cccc(CN(Cc3ccccc3)C(=O)OC(C)(C)C)c2)c1 | 4 | 2%[38.3 µM] | -12% | ? | 8% | 17%
SMILES | LDHA inh | mIDH1 inhibitor | PTHR1 agonist | GLP1R inv ag | GLP1R ag | HEK293 tox
CSc1nn(CCN(C)C)c2nc3sc4c(c3c(=O)n12)CCCCC4 | -8 | . | . | . | . | .
O=C(O)CCCC(=O)N1CCN(c2ccc(F)cc2)CC1 | 1 | . | . | . | . | .
CCC(C)(C)C(=O)NCc1cccs1 | -1 | . | . | . | . | .
Cc1ccc(C2CN=NC23CCc2ccccc2C3=O)cc1 (stereo unspecified) | 5 | 20% | -12%[57.5 µM] | -2% | -7% | -14%
COc1ccc(Br)cc1CN1CCN(Cc2c[nH]c3ccccc23)CC1 | -17 | 9% | i | ? | 2% | ?
COc1c(C)cc(Br)cc1C(=O)Nc1ccc(Cc2ccncc2)cc1 | -2 | 2% | -25% | 10µM* | 4% | 0%
Cc1ccc(CN2CCC(CNS(=O)(=O)c3csc(C(N)=O)c3)CC2)cc1 | 0 | . | . | . | . | .
CC(=O)c1ccc(NC(=O)C(C)n2nc(-c3ccccc3)c3cc(Cl)ccc32)cc1 (stereo unspecified) | 1 | 10% | -59% | 6.3µM* | -6% | -28%
CCCN(C(=O)c1cc2c(s1)-c1ccccc1SC2)c1ccccc1F | 0 | . | -8% | 11µM* | . | 0%
CN(Cc1cccc2ccccc12)C(=O)c1cc(COc2c(F)cccc2F)on1 | 3 | 6% | i | 10µM* | 10% | -18%
Cc1ccc(C(CNS(=O)(=O)c2ccc(F)cc2)N2CCN(C)CC2)cc1 (stereo unspecified) | -1 | 4% | -9% | ? | 1% | 2%
CCCNC(=S)N1CCC(Cc2ccccc2)CC1 | -3 | -6% | 6% | 7.1µM* | 3% | ?
Cc1cccc(C)c1-n1nnnc1C(c1ccnc2ccccc12)N(C)Cc1ccc(Cl)c(Cl)c1 (stereo unspecified) | -2 | . | -4% | 5% | 1% | -11%
Cc1ccccc1OCCNc1cc(N2CC(C)NC(C)C2)ccc1[N+](=O)[O-] (stereo unspecified) | 2 | -5% | -14% | 7.9µM* | -3% | ?
Cn1nc(C(=O)Nc2ccccc2C(=O)N2CCCC2)c2ccccc2c1=O | 2 | . | . | . | . | .
Cc1ccc(C(c2sc3nc(C)nn3c2O)N2CCN(CCO)CC2)cc1 (stereo unspecified) | -2 | 3% | -21% | 9% | 6% | -13%
CSc1cccc(NC(=S)N2CCCN(Cc3cccc(Cl)c3)C2)c1 | -4 | -6% | -3% | 3.5µM* | 7% | -12%
COc1cc(C(=O)Oc2ccccc2/C=N/NC(=O)c2ccc(Cl)cc2Cl)cc(OC)c1OC | -1 | 17% | -18%[57.5 µM] | 2.2µM* | 2% | -35%
O=c1c2cnc(N3CCc4ccccc4C3)nc2ccn1-c1ccccc1 | 1 | . | . | . | . | .
Cc1ccc2c(c1)C(C)CC(C)(C)N2C(=O)CN1CCN(C)CC1 (stereo unspecified) | -40* | 3% | i | -26% | -2% | -3%
CC(C)c1ccc(/C=C(/C(=O)O)c2cccs2)cc1 | -15 | . | . | . | . | .

Screening data as filed in PubChem.
